Hit rate of the full screen: of about 48,000 compounds, about 13,000 (27%) showed an effect of 50% or more. Some of the results follow.

The assay concerns Wolbachia pipientis. Briefly: Anti-Wolbachia Cell-Based Screen. It counts as functional. More on the design: scale not given: in the data most compounds retested in dose-response had high values. The settings on record: 5 µM.
In the case of `Cc1cnc(N2CC3(CCN(C(=O)c4ccoc4)C3)C2)nc1`, the “Percent Effect” value turned out to be -4.182%.

As for `CN1C(=O)C2(CCN(S(C)(=O)=O)CC2)c2cc(F)ccc21.Cl`, the “Percent Effect” value was -38.1%.

For `CCCc1cc(C(=O)N2CCCN(c3cccnn3)CC2)[nH]n1`, the “Percent Effect” value is given as -4.631%.

For `O=c1[nH][nH]cc1-c1ccnc(NCCc2ccc(F)cc2)n1`, the “Percent Effect” value is recorded as 99.64%.

Take `Cn1cc(CNCCC(=O)NCc2ccccc2)c(-c2cccnc2)n1`: the “Percent Effect” value was found to be -3.655%.

As for `O=C(NC[C@H]1OC[C@@H](NC2CCC(F)(F)CC2)[C@@H]1O)Nc1ccccc1`, the “Percent Effect” value is reported as -10.14%.

Take `CCCC(=O)N1CCCN(C(=O)Nc2ccc(C)s2)CC1`: the “Percent Effect” value is recorded as 4.138%.

For the compound `CCOCCCC(=O)NCC(c1ccccc1)N1CCc2sccc2C1` (configuration not stated), the “Percent Effect” value was 0.7933%.

As for `Fc1ccccc1CN1C[C@@H]2CN(Cc3cccnc3)CCO[C@@H]2C1.O=C(O)C(F)(F)F.O=C(O)C(F)(F)F.O=C(O)C(F)(F)F`, the “Percent Effect” value was 0.8548%.

As for `COc1cccc(CN2CCC3(CC2)CCN(c2ncccn2)C3)c1.O=C(O)C(F)(F)F.O=C(O)C(F)(F)F`, the “Percent Effect” value is 13.94%.

With `CCOc1cccnc1C(=O)N1CC=C(c2ccc(O)cc2)CC1`, the “Percent Effect” value is given as -4.198%.

On to `Cc1cc(CN(C)C(=O)NC2CCCN(c3ncccn3)C2)no1` (configuration not stated), for which the “Percent Effect” value is on record as -2.323%.

For `O=C(CC1CCC2(CC1)CCN(Cc1nccs1)CC2)N1CC=CC1`, the “Percent Effect” value was found to be 106.8%.

Take `Cc1cc(C)n(C2CCN(S(=O)(=O)N3CCOCC3)CC2)n1`: the “Percent Effect” value is 108%.

As for `CCOCC(=O)N1CCc2c(ncnc2N2CCOCC2)C1`, the “Percent Effect” value worked out at -19.06%.

As to `CC(=O)N[C@H](C)c1c(-c2ccc(Cl)cc2)noc1C(=O)O`, the “Percent Effect” value is on record as -1.378%.

For the compound `CCCc1ccc(C(=O)N2CCn3c(nnc3C(C)C)C2)cc1`, the “Percent Effect” value is reported as 1.679%.

With `CCCN(Cc1cccnc1)C(=O)C1CCN(Cc2ccco2)CC1`, the “Percent Effect” value is 2.103%.

With `Cc1nc(CN2CCN(C(=O)c3ccnc(N(C)C)c3)CC2)cs1`, the “Percent Effect” value is 110.9%.

For the compound `O=C(CN1CC(c2nc(-c3ccco3)no2)C1)NCC1CCCO1.O=C(O)C(=O)O` (configuration not stated), the “Percent Effect” value worked out at 8.836%.

As to `CC(=O)c1cccc(OCCCC(=O)N(C)Cc2cscn2)c1`, the “Percent Effect” value is reported as 4.484%.

Turning to `CC(=O)N1CCO[C@@H]2CN(C(=O)c3ccccc3)CC[C@@H]2C1`, the “Percent Effect” value is given as -4.476%.

As for `Cc1ccc(C(=O)N2C[C@@H]3CN(S(C)(=O)=O)CCO[C@@H]3C2)o1`, the “Percent Effect” value came to -11.28%.

`COc1ccc(OC)c(Sc2ncccc2C(=O)NCCSC)c1`: the “Percent Effect” value came to 104.4%.

Consider `CCC[C@H]1CN(Cc2cc(C)no2)C[C@@H]1NC(=O)C1(COC)CCC1`, for which the “Percent Effect” value was -6.466%.

Regarding `O=C(c1ccoc1)N1CCC(NCc2cccnc2)CC1`, the “Percent Effect” value was -13.71%.

Take `Cc1ccc(C(=O)N2CCN(CCCSCC#N)CC2)o1`: the “Percent Effect” value is recorded as -4.6%.

For `Cc1ccn(-c2ccc(NCc3ccnc(N4CCCCC4)c3)nn2)n1`, the “Percent Effect” value is 4.336%.

Consider `CCc1n[nH]c(C2CN(C(=O)Cc3ccc(C)nc3)CCO2)n1` (configuration not stated), for which the “Percent Effect” value is 17.82%.

Turning to `COc1cccc(OC)c1-c1ccnc2cc(CC(=O)NC3CC3)nn12`, the “Percent Effect” value is given as 130.6%.

As to `c1ccc(CN2CCC(CNc3ncnc4c3CCNCC4)CC2)cc1`, the “Percent Effect” value amounted to 97.41%.

As to `N#CCSCCCN1CCN(C(=O)c2ccccc2F)CC1`, the “Percent Effect” value stood at 105.1%.

For the compound `CCS(=O)(=O)N1C[C@@H]2CN(Cc3cnn(C)c3)CCO[C@@H]2C1.O=C(O)C(F)(F)F`, the “Percent Effect” value is listed as 4.441%.

Consider `CCO[C@@H]1CC[C@H]2[C@H]1OCCN2C(=O)c1ccc(C)o1`, for which the “Percent Effect” value is 0.08907%.

Take `O=C(CN1C[C@H]2CC[C@@H]1CN(Cc1ccccn1)C2)Nc1ccccc1`: the “Percent Effect” value stood at 0.8626%.

As to `N#Cc1cccc(CS(=O)(=O)NCCC(O)c2ccccc2)c1` (configuration not stated), the “Percent Effect” value is 7.655%.

On to `COc1cc(C)nc(N2CCN(C(=O)c3ccn(C)c(=O)c3)CC2)n1`, for which the “Percent Effect” value came to 111.9%.

Regarding `Cn1ccc(CN2CCC(Oc3ccccc3)CC2)cc1=O`, the “Percent Effect” value is given as 0.4399%.

In the case of `CC(C)(C)C(Cn1cccn1)NC(=O)c1ccco1` (configuration not stated), the “Percent Effect” value was found to be 126.5%.

With `CC(=O)NCCOc1cccc(Br)c1`, the “Percent Effect” value was 0.6269%.

`COc1ccnc(N2CCN(C(=O)Cc3ccc(C#N)cc3)CC2)n1`: the “Percent Effect” value is on record as 1.226%.

As to `Cn1nccc1-c1ccc2nc(C3CCN(CC4CC4)CC3)nn2c1.O=C(O)C(F)(F)F.O=C(O)C(F)(F)F`, the “Percent Effect” value came out at 97.48%.

`COc1cc(N2CCCC3(CCN(c4cncnc4)C3=O)C2)ncn1` (configuration not stated): the “Percent Effect” value is given as -10.96%.

As for `CCn1cnnc1Cn1cccc(C(F)(F)F)c1=O`, the “Percent Effect” value is given as -0.03218%.

`CC1(C(N)=O)CN(CC2CCOCC2)CCO1` (configuration not stated): the “Percent Effect” value was 88.24%.

In the case of `O=C(NC1CC1)[C@H]1CC[C@@H]2[C@@H](CCN2c2ncc(F)cn2)O1.O=C(O)C(F)(F)F`, the “Percent Effect” value amounted to -10.92%.

In the case of `O=C(NCc1ccc(-c2ccn[nH]2)cc1)N1CCC(N2CCCC2)C1` (configuration not stated), the “Percent Effect” value was 1.692%.

With `CC(=O)Nc1nc(C(=O)NCCOc2cccc(C)c2)cs1`, the “Percent Effect” value is 7.237%.

Regarding `COCC(=O)N1CCC(=O)N(C2CCCC2)Cc2cc(F)ccc21`, the “Percent Effect” value is 102.4%.

For `O=C(c1ccoc1)N1C[C@@H]2CN(c3ncccn3)C[C@@H]2C1`, the “Percent Effect” value was -12.12%.

Consider `CCSc1cc(C(=O)NCCC(=O)Nc2ccccn2)ccn1`, for which the “Percent Effect” value was -16.79%.

For the compound `O=C(NCc1ncc[nH]1)c1c(F)cccc1I`, the “Percent Effect” value is recorded as -7.586%.

In the case of `CC(C)Cn1cnc(S(=O)(=O)NCCc2nnc3ccccn23)c1`, the “Percent Effect” value was 8.202%.

`O=C(CC1CCCC1)N1CCC(c2noc(-c3ccccn3)n2)CC1`: the “Percent Effect” value came to 138.8%.

Take `COc1cc(C2C3=C(COC3=O)Nc3[nH]nc(C)c32)cc(Br)c1O` (configuration not stated): the “Percent Effect” value stood at 6.444%.

For the compound `Cc1ccc(C(=O)N2CCc3ncc(Cn4cccn4)n3CC2)cn1`, the “Percent Effect” value was 106.9%.

`CC(=O)NCC(=O)N1CCn2cc(CN3CCN(C)CC3)nc2C1.O=C(O)C(F)(F)F.O=C(O)C(F)(F)F`: the “Percent Effect” value is -9.16%.

In the case of `CSCc1noc(C2CCC(=O)N(CCCN3CCCC3=O)C2)n1` (configuration not stated), the “Percent Effect” value was -15.49%.

For the compound `COC(=O)CCCNC(=O)c1cc(COc2cncc(Cl)c2)on1`, the “Percent Effect” value is on record as 3.929%.

`CN(C)CC1CN(C(=O)Cc2ccccc2)Cc2nccn2C1.O=C(O)C(F)(F)F` (configuration not stated): the “Percent Effect” value was 102.6%.

Regarding `COC(=O)CCC(=O)N1CCCC2(CCCN2Cc2cccc(F)c2)C1.O=C(O)C(F)(F)F` (configuration not stated), the “Percent Effect” value was 107.2%.

For the compound `CC(C)Nc1nc2c(c(NC3CC3)n1)CCN(Cc1nccn1C)CC2.O=C(O)C(F)(F)F`, the “Percent Effect” value is 5.459%.

These data come from ChEMBL document CHEMBL3988442, “University of Dundee, Small-Polar-MMV Screening Library” (2021).
